Assay results: paper PMC7862700, “An all-to-all approach to the identification of sequence-specific readers for epigenetic DNA modifications on cytosine”

Columns and labels:
Assay in all cases: DAPPL (digital affinity profiling via proximity ligation, sequencing); 10 mM Tris-HCl pH 7.5, 50 mM NaCl, 1 mM DTT, 4% glycerol, room temperature, 30 min; GST-TFs on glutathione beads, 16-mer random dsDNA library, 0.1% formaldehyde crosslink after washing; high values mean tight binding
Conditions in all cases: protein: recombinant; tags: N-terminal GST; dsDNA, one strand shown
FLI1 = biological target: T1, FLI1 (Homo sapiens, UniProt Q01543 1-452)
T1 sequence: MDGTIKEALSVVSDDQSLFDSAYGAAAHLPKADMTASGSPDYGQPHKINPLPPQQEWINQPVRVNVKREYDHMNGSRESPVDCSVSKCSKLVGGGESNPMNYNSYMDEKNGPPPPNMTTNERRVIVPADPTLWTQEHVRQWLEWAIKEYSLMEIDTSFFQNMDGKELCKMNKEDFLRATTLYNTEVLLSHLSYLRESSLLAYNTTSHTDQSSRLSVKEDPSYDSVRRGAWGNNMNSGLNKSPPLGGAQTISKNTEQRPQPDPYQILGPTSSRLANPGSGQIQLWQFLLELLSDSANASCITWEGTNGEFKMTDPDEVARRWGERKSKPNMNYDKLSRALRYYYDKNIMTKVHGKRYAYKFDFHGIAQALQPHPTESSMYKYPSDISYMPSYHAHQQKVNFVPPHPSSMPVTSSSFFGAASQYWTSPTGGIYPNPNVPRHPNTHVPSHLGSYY
In short: (§1)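 Sequencing on an Illumina NextSeq500 followed washing, crosslinking with 0.1% formaldehyde, proximity ligation (BsaI/T4 ligase, 1 h, 37 °C) and PCR amplification of pools that had been incubated for 30 min at room temperature with 200 nmole of a random double-stranded 16-mer DNA library in Tris/NaCl/DTT/glycerol buffer. Each pool held DNA-barcoded human transcription factors, expressed in yeast as GST fusions and captured on glutathione beads, plus a tag-only sample. Binding signal is a hexamer's read frequency for a factor divided by its frequency in the tag-only sample.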

ELK1 = biological target: T2, ELK1 (Homo sapiens, UniProt P19419 1-428)
T2 sequence: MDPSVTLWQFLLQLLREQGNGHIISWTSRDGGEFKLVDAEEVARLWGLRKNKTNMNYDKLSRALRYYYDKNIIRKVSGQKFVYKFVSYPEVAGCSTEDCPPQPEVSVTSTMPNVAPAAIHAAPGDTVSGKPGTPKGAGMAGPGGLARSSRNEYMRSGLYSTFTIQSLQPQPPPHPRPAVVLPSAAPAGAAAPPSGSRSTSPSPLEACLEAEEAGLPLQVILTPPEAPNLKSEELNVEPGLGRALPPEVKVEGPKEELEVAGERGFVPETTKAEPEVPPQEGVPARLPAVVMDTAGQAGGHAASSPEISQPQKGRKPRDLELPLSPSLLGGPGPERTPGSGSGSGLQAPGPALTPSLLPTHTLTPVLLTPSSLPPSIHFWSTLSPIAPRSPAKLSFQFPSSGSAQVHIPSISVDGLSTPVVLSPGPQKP
In short: as §1

GABPA = biological target: T3, GABPA (Homo sapiens, UniProt Q06546 1-454)
T3 sequence: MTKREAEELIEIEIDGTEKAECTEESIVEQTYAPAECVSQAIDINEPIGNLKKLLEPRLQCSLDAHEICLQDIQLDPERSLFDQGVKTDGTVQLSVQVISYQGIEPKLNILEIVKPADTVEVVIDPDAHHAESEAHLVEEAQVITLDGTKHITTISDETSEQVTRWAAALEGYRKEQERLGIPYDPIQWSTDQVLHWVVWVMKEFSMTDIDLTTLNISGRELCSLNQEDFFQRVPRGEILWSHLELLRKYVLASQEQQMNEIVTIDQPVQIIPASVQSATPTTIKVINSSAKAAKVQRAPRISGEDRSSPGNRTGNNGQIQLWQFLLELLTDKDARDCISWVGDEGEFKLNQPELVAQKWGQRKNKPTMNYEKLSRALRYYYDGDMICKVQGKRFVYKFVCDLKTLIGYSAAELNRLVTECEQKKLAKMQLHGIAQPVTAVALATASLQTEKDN
In short: as §1

ERG = biological target: T4, ERG (Homo sapiens, UniProt P11308 1-479)
T4 sequence: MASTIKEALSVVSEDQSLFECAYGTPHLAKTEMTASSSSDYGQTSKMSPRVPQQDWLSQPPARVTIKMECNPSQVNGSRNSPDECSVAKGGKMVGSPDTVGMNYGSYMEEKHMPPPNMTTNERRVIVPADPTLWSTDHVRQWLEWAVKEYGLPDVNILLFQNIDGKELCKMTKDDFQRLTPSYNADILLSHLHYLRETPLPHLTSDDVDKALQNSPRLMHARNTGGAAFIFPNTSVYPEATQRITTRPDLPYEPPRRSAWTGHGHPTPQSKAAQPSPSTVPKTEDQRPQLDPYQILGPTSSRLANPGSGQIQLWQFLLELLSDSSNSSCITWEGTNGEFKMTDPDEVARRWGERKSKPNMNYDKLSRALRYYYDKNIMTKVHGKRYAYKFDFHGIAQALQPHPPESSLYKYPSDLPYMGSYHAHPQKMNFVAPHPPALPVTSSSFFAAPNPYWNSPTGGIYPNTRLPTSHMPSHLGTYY
In short: as §1

ELF1 = ELF1 (Homo sapiens, UniProt P32519 1-619)
In short: as §1

EHF = biological target: T5, EHF (Homo sapiens, UniProt Q9NZC4 1-300)
T5 sequence: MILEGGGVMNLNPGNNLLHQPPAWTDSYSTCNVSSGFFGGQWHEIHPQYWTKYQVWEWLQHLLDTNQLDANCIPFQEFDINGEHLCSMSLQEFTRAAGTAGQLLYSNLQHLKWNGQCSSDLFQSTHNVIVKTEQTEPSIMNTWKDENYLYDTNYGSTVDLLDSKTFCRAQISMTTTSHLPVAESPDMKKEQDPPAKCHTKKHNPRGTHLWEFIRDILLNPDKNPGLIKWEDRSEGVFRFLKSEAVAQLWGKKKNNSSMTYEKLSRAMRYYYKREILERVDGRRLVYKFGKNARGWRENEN
In short: as §1

SPI1 = SPI1 (Homo sapiens, UniProt P17947 1-270)
In short: as §1

SPIB = SPIB (Homo sapiens, UniProt Q01892 1-262)
In short: as §1

ELK3 = biological target: T6, ELK3 (Homo sapiens, UniProt P41970 1-407)
T6 sequence: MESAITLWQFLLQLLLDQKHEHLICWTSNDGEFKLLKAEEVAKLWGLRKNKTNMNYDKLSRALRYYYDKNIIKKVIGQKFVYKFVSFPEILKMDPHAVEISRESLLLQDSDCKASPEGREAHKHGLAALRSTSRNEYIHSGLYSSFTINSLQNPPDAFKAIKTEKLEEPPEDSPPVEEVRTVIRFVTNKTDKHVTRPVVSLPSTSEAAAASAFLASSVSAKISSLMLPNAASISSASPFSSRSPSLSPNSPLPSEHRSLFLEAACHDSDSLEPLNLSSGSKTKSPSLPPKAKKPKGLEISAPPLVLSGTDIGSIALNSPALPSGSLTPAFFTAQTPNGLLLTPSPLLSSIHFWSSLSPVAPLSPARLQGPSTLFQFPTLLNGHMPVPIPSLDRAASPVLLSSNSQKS
In short: as §1

SPIB, sequence (Q01892 whole entry): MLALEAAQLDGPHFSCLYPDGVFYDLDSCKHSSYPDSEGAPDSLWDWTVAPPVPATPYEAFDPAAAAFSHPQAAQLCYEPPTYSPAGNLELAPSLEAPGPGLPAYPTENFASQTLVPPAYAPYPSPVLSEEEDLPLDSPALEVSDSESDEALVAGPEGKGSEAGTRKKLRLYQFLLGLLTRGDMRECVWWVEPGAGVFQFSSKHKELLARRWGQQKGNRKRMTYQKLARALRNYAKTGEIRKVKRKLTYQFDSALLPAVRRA
ELF1, sequence (P32519 whole entry): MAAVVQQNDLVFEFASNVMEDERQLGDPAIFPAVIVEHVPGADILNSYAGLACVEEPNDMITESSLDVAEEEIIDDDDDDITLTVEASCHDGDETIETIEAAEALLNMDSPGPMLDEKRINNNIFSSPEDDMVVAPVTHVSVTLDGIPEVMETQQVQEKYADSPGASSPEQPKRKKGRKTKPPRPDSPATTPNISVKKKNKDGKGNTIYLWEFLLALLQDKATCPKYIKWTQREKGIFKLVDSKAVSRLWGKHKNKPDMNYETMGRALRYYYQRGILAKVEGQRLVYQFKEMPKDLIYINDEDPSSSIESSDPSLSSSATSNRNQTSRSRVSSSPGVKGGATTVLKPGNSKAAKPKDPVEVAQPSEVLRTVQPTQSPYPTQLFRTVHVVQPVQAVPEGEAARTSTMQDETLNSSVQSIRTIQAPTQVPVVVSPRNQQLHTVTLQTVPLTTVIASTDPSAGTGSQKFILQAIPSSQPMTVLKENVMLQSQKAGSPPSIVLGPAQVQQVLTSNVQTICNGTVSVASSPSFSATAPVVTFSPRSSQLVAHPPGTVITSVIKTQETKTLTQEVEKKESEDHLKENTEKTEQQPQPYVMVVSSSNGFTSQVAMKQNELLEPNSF

Sequence	binding signal (FLI1)	binding signal (ELK1)	binding signal (GABPA)	binding signal (ERG)	binding signal (ELF1)	binding signal (EHF)	binding signal (SPI1)	binding signal (SPIB)	binding signal (ELK3)
TATGCT	1.28 fold enrichment (6-mer frequency, TF over GST control)	1.28 fold enrichment (6-mer frequency, TF over GST control)	1.32 fold enrichment (6-mer frequency, TF over GST control)	1.26 fold enrichment (6-mer frequency, TF over GST control)	1.29 fold enrichment (6-mer frequency, TF over GST control)	1.33 fold enrichment (6-mer frequency, TF over GST control)	1.41 fold enrichment (6-mer frequency, TF over GST control)	1.33 fold enrichment (6-mer frequency, TF over GST control)	1.22 fold enrichment (6-mer frequency, TF over GST control)
CTACAC	1.3 fold enrichment (6-mer frequency, TF over GST control)	1.27 fold enrichment (6-mer frequency, TF over GST control)	1.34 fold enrichment (6-mer frequency, TF over GST control)	1.34 fold enrichment (6-mer frequency, TF over GST control)	1.33 fold enrichment (6-mer frequency, TF over GST control)	1.36 fold enrichment (6-mer frequency, TF over GST control)	1.21 fold enrichment (6-mer frequency, TF over GST control)	1.33 fold enrichment (6-mer frequency, TF over GST control)	1.27 fold enrichment (6-mer frequency, TF over GST control)
GCGATG	1.2 fold enrichment (6-mer frequency, TF over GST control)	1.48 fold enrichment (6-mer frequency, TF over GST control)	1.37 fold enrichment (6-mer frequency, TF over GST control)	1.23 fold enrichment (6-mer frequency, TF over GST control)	1.31 fold enrichment (6-mer frequency, TF over GST control)	1.25 fold enrichment (6-mer frequency, TF over GST control)	1.34 fold enrichment (6-mer frequency, TF over GST control)	1.29 fold enrichment (6-mer frequency, TF over GST control)	1.31 fold enrichment (6-mer frequency, TF over GST control)
TGGTAA	1.28 fold enrichment (6-mer frequency, TF over GST control)	1.33 fold enrichment (6-mer frequency, TF over GST control)	1.32 fold enrichment (6-mer frequency, TF over GST control)	1.28 fold enrichment (6-mer frequency, TF over GST control)	1.28 fold enrichment (6-mer frequency, TF over GST control)	1.37 fold enrichment (6-mer frequency, TF over GST control)	1.28 fold enrichment (6-mer frequency, TF over GST control)	1.4 fold enrichment (6-mer frequency, TF over GST control)	1.32 fold enrichment (6-mer frequency, TF over GST control)
AAACCA	1.13 fold enrichment (6-mer frequency, TF over GST control)	1.11 fold enrichment (6-mer frequency, TF over GST control)	1.14 fold enrichment (6-mer frequency, TF over GST control)	1.19 fold enrichment (6-mer frequency, TF over GST control)	1.18 fold enrichment (6-mer frequency, TF over GST control)	1.17 fold enrichment (6-mer frequency, TF over GST control)	1.07 fold enrichment (6-mer frequency, TF over GST control)	1.16 fold enrichment (6-mer frequency, TF over GST control)	1.18 fold enrichment (6-mer frequency, TF over GST control)
CATCTT	1.18 fold enrichment (6-mer frequency, TF over GST control)	1.27 fold enrichment (6-mer frequency, TF over GST control)	1.17 fold enrichment (6-mer frequency, TF over GST control)	1.27 fold enrichment (6-mer frequency, TF over GST control)	1.25 fold enrichment (6-mer frequency, TF over GST control)	1.2 fold enrichment (6-mer frequency, TF over GST control)	1.21 fold enrichment (6-mer frequency, TF over GST control)	1.21 fold enrichment (6-mer frequency, TF over GST control)	1.29 fold enrichment (6-mer frequency, TF over GST control)
TTGTTA	1.32 fold enrichment (6-mer frequency, TF over GST control)	1.34 fold enrichment (6-mer frequency, TF over GST control)	1.32 fold enrichment (6-mer frequency, TF over GST control)	1.33 fold enrichment (6-mer frequency, TF over GST control)	1.29 fold enrichment (6-mer frequency, TF over GST control)	1.36 fold enrichment (6-mer frequency, TF over GST control)	1.26 fold enrichment (6-mer frequency, TF over GST control)	1.33 fold enrichment (6-mer frequency, TF over GST control)	1.47 fold enrichment (6-mer frequency, TF over GST control)
